About 4,000 (1%) of roughly 390,000 compounds were called active. Another 4% or so got no clear call; they are omitted. The list comes from a sample in which actives are over-represented; it also holds similar structures and randomly drawn compounds. Unmarked numbers belong to inactive results. Calls come from the whole dose curve; as a rule, active = well fitted inhibition curve with a large enough effect; inconclusive = small, poorly fitted or top-dose-only effect; inactive = no such curve, though single readings can be large or run the other way.
These molecules were tested against Thioredoxin reductase 1, cytoplasmic (Rattus norvegicus) (UniProt O89049) (assay: qHTS Assay for Inhibitors of Mammalian Selenoprotein Thioredoxin Reductase 1 (TrxR1): qHTS). Settings: recombinant rTrxR1, NADPH fluorescence consumption, selenite substrate; series mostly up to 114 µM; activity change, negative = inhibition: at the top concentration.
Summary of the method: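 Rat TrxR1 (90 nM in the dispensed reagent) was pre-reduced with 400 uM NADPH for 5 min at room temperature, then incubated with compound for 15 min. After 400 uM selenite was added, NADPH fluorescence (Ex 340/Em 450 nm) was followed for 8 min.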
% is set by controls: 0 for no effect and ±100 for the full control effect; potency is the fitted concentration of half-maximal effect.
Note: nearly all actives have a fitted effect of over 65% in size.

Thioredoxin reductase 1, cytoplasmic (Rattus norvegicus), sequence (O89049 whole entry, looked up): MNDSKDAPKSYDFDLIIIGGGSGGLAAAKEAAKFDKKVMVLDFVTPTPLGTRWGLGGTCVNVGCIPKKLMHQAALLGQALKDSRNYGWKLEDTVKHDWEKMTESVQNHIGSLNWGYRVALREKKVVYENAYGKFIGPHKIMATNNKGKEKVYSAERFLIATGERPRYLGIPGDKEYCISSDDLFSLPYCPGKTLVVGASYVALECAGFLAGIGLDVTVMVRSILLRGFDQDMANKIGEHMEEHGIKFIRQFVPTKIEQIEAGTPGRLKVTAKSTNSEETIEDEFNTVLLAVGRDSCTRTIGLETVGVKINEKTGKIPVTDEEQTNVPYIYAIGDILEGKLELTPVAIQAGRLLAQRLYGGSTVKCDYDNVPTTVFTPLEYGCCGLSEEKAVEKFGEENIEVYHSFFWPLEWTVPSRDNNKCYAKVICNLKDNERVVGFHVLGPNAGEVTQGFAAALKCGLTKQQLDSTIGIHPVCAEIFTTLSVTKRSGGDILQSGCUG

| SMILES | activity change, negative = inhibition | Potency |
| --- | --- | --- |
| COc1ccc(-c2oc3ncnc(NCCCO)c3c2-c2ccc(OC)cc2)cc1 | 4.95% [at 57.1 µM] |  |
| O=C(CSc1ccc(-c2ccco2)nn1)Nc1cccc(F)c1 |  | 25.1 µM (active) |
| O=C(O)C1CC(=O)N(Cc2cccnc2)C1 (stereo unspecified) | -3.09% |  |
| COc1cccc(NC(=O)COC(=O)/C=C/c2ccco2)c1 |  | 39.8 µM (active) |
| Cc1noc2ncnc(NCc3ccccc3Cl)c12 | 3.77% |  |
| c1ccc(C2c3[nH]c4ccccc4c3CCN2Cc2cccn2-c2cccnc2)nc1 (stereo unspecified) |  | 50.1 µM (active) |
| COC(=O)c1ccc(NC(=O)CSc2n[nH]c(-c3ccccc3)n2)cc1 | 14.1% [at 57.1 µM] |  |
| COC1=CC(=O)OC(c2ccc(OC)cc2)C1 (stereo unspecified) | 9.46% |  |
| Cc1cccc(Cn2c(=O)n(CCC(=O)NCCc3ccc(Cl)cc3)c(=O)c3sccc32)c1 | 7.89% |  |
| COc1ccc(C(=O)C2CCCN(C(=O)c3ccc(OC)o3)C2)c(C)c1 (stereo unspecified) |  | 39.8 µM (active) |
| CC1(C)CC(=O)c2cc(C(=O)NCc3ccccc3)c(=O)[nH]c2C1 | 8.76% |  |
| COC(=O)c1c(NC(=O)CCCOc2ccccc2)sc2c1CCC(C)C2 (stereo unspecified) | 14.9% |  |
| Brc1nc2ncnc(NCc3ccco3)c2[nH]1 | 24.3% [at 0.0914 µM] |  |
| COc1ccc(-c2nc(SCC(=O)N3CCCCC3C)n[nH]2)cc1 (stereo unspecified) | 8.31% [at 57.1 µM] |  |
| Cc1ccc2oc(C(=O)Nc3ccc(S(=O)(=O)N4CCCCCC4)cc3)cc(=O)c2c1 | 24.7% |  |
| COc1ccccc1NC(=O)CSc1nnc(-c2ccoc2C)n1CCc1ccccc1 | -4.19% |  |
| CC1CCC2(CC1)N=C(c1ccccc1)C(=O)N2CC(=O)Nc1ccc(F)c(Cl)c1 (stereo unspecified) | -10.4% |  |
| Cc1cccc(C2CC(=O)Oc3c2c(=O)n(C)c2ccccc32)c1 (stereo unspecified) | -4.1% |  |
| CCOC(=O)c1ccc(NC(=O)C2CC(=O)N(c3ccc(C(C)C)cc3)C2)cc1 (stereo unspecified) | 10.9% |  |
| CCCc1nc2c([nH]1)C(c1cccnc1)C(C#N)=C(N)O2 (stereo unspecified) | -0.372% |  |
| Cc1ccc(Cn2c(=O)n(Cc3nc(-c4ccccc4)no3)c(=O)c3cc4c(cc32)OCO4)cc1 | 6.4% |  |
| COc1ccc(NC(=O)COCc2cc(-c3ccco3)on2)cc1 | 23.4% [at 57.1 µM] |  |

| SMILES | activity change, negative = inhibition | Potency |
| --- | --- | --- |
| CC(CCc1ccccc1)NC(=O)c1cnc(Cl)c(Cl)c1 (stereo unspecified) | 32.7% |  |
| Cc1csc(NC(=O)C2CCN(S(=O)(=O)c3ccccc3)CC2)n1 | 0.443% |  |
| CCOc1ccc(NC(=O)Cn2c(=O)n(CCCC(=O)NCc3ccc4c(c3)OCO4)c(=O)c3ccccc32)cc1 | 14% |  |
| CCc1ccc(CNC(=O)c2cc3cc4ccc(OC)cc4nc3o2)cc1 | 19.9% |  |
| CC1CC2C3CCC4=CC(=O)C=C[C@]4(C)[C@@]3(F)[C@@H](O)C[C@]2(C)[C@@]1(O)C(=O)CO (stereo partly specified) | -3.45% [at 57.1 µM] |  |
| CCOc1ccc(C(C)=O)cc1COC(=O)CNC(=O)c1cccs1 |  | 22.4 µM (active) |
| Cc1cccc(-c2nnc(SCC(=O)N3CCCc4ccccc43)o2)c1 | -0.491% |  |
| COc1ccc(S(=O)(=O)NCC(c2ccc(N(C)C)cc2)N2CCCC2)cc1 (stereo unspecified) | 11.6% [at 57.1 µM] |  |
| CCOc1cccc(NC(=O)CSc2ncc(-c3ccc(Cl)cc3)[nH]2)c1 | 3.45% |  |
| Cc1c(Cl)cccc1NC(=O)CCS(=O)(=O)c1ccc2c(c1)oc(=O)n2C | 0.617% |  |
| N#CCCN1CCN(S(=O)(=O)c2ccc(S(=O)(=O)N3CCCC3)cc2)CC1 | 19.7% [at 57.1 µM] |  |
| Cc1ccc(C)c(NC(CC(=O)c2ccccc2)C(=O)OCC(=O)c2cccs2)c1 (stereo unspecified) |  | 44.7 µM (active) |
| COc1cccc(C(=O)NC(=O)Nc2ccc(-c3cc(C(F)(F)F)nn3-c3ccccc3)cc2)c1 | -9.56% |  |
| NS(=O)(=O)c1ccc(NC(=O)C(=O)Nc2ccc3nc4n(c(=O)c3c2)CCCCC4)cc1 | 10.6% |  |
| Cc1cccc(CN2Cc3cccc4c3[C@H](C=CC4)CC2=S)c1 | -7.23% |  |
| COc1ccccc1NC(=O)c1oc2ccccc2c1NC(=O)COc1ccccc1OC | 16.3% |  |
| COC(=O)c1ccccc1NC(=S)NC(=O)c1ccccc1F |  | 25.1 µM (active) |
| Cc1ccc(-c2nc(CS(=O)(=O)CC(=O)NCc3ccccc3Cl)c(C)o2)cc1 | -6.56% |  |
| CCCCC(=O)Nc1nnc(S(=O)(=O)N(C)Cc2ccco2)s1 |  | 44.7 µM (active) |
| NC(=O)c1ccsc1NC(=O)c1ccco1 |  | 56.2 µM (active) |
| Cc1csc(NCC(=O)c2c[nH]c3ccccc23)n1 | 11.7% |  |
| O=C1[C@@H]2C(c3cccnc3)=NO[C@@H]2C(=O)N1c1ccc(Cl)cc1Cl |  | 70.8 µM (active) |

| SMILES | activity change, negative = inhibition | Potency |
| --- | --- | --- |
| C=C1C=C(C)n2ncc(C(=O)Nc3ccccc3O)c2N1 | 8.78% |  |
| CCOC(=O)c1ccccc1NC(=O)c1nn(-c2ccc(OC)c(Cl)c2)c(=O)c2c1c1ccccc1n2C | 15.4% |  |
| COc1cn(CC(=O)Nc2cccc(C)c2C)c(CN2CCCCC2)cc1=O | 8.52% [at 57.1 µM] |  |
| COc1ccc(-c2nc(CS(=O)CC(=O)NCc3cccnc3)c(C)o2)cc1OC (stereo unspecified) | -62% |  |
| Fc1ccc(-c2ccc(-c3nn4c(-c5ccco5)nnc4s3)o2)cc1 |  | 35.5 µM (active) |
| O=C(CNS(=O)(=O)c1cccs1)N1CCN(c2ccccc2Cl)CC1 | 18.1% |  |
| Cc1ccc(C2C=C(c3ccc(Cl)cc3)Nc3nc(NC(=O)CCC(=O)O)nn32)cc1 (stereo unspecified) | -15.9% [at 57.1 µM] |  |
| CN(C)c1ccc(/C=C/c2sc3ccccc3[n+]2C)cc1 | -0.933% |  |
| COc1cccc(CNC(=O)c2ccc3c(Cl)c4c(nc3c2)CCCC4)c1 | 39.5% |  |
| O=C(/C=C/c1ccc(Cl)cc1Cl)c1cccnc1 |  | 4.47 µM (active) |
| CCCOc1ccc(N2C(=O)CC(N(CCc3ccc(S(N)(=O)=O)cc3)C(C)=O)C2=O)cc1 (stereo unspecified) | 10.5% |  |
| Cc1cccc(C(=O)O)c1[N+](=O)[O-] | 23.2% |  |
| O=C(O)CCS(=O)(=O)c1ccc(-c2ccccc2)cc1 | -6.99% |  |
| Cc1ccccc1CNC(=O)Cn1c(C)c2cnn(-c3ccccc3)c(=O)c2c1C | 23.6% |  |
| COc1ccc(/C=C/C(=O)c2cc(Br)ccc(=O)c2O)cc1 |  | 35.5 µM (active) |
| Cc1ccc2oc(=O)c3cnn(CC(=O)NCc4ccccc4Cl)c3c2c1 | 23.3% |  |
| SCc1nc2ccc(Cl)cc2[nH]1 | 14.2% |  |
| Cc1nnc(SCC(=O)NNC(=O)c2ccc(Cl)cc2)n1CC1CCCO1 (stereo unspecified) | 14.4% [at 57.1 µM] |  |
| COC(=O)C1=C(C)N(C)C(C)=C(C(=O)OC)C1c1cccc(Br)c1 | 15.4% [at 57.1 µM] |  |
| Clc1cccc(-c2nc3nc4ccccc4nc3n2Cc2ccco2)c1 |  | 7.94 µM (active) |
| CCN1CCN(C(=O)C2CCN(S(=O)(=O)c3cc(Cl)ccc3Cl)CC2)CC1 | 18.4% [at 57.1 µM] |  |
| COC(=O)C(CC(C)C)NS(=O)(=O)c1cc(Br)ccc1Br (stereo unspecified) | 4.6% |  |

— PubChem BioAssay AID588453 (National Center for Advancing Translational Sciences (NCATS), 2011)
